# Results as given in PubChem BioAssay AID463173 (ICCB-Longwood Screening Facility, Harvard Medical School, 2010).
# Hit rate of the full screen: of about 52,000 compounds, about 4,300 (8.3%) were called active. This excerpt belongs to a sample that is enriched for actives. Unmarked numbers belong to inactive results. Rule as the data show it: active = survival mostly below about 52% (no sharp cut-off); inactive = mostly above about 56%.
# Tested on: DeltatarO mutant
# Experiment: S. aureus survival, RN4220 and DeltatarO strains – OD600, teichoic acid synthesis inhibitors, primary screen (AID 463173)
# Conditions: S. aureus RN4220 wild type/DeltatarO growth, OD600, 18 h, hits give low values, screened at 18.75 µg/mL (by protocol)
row,SMILES,survival
1,O=C(c1cc(-c2ccc(Br)cc2)n[nH]1)N1CCN(S(=O)(=O)c2ccc(Br)cc2)CC1,79%
2,CCOC(=O)c1c(C)n(-c2ccccc2)c2ccc(OC(=O)c3ccccc3NC(=O)C(C)(C)C)cc12,55%
3,COc1ccccc1C(=O)n1nc(-c2ccco2)nc1NCc1ccc(Cl)cc1,54%
4,CCCCN(CC)C(=O)Cn1c(=O)n(-c2ccc(OCC)cc2)c(=O)c2c3c(sc21)CCCC3,89% (active)
5,CC(C)OCCCNC(=O)CCCn1c(SCC(N)=O)nc2c(sc3ccccc32)c1=O,88%
6,Cc1ccc(CNC(=O)c2cc(=O)c3cc(C)cc(C)c3o2)cc1,102%
7,O=c1oc2ccccc2cc1-c1cn2cc(Cc3ccc(Br)cc3)sc2n1,66%
8,CCOc1ccc(CNCc2c(C(=O)O)c(C)n(Cc3ccc(F)cc3Cl)c2C)cc1,118%
9,CCCOc1ccc(C(=O)Nc2cc(-c3nc4ccccc4[nH]3)ccc2C)cc1,44% (active)
10,COc1cc(C(=O)Oc2c(Sc3ccc(C)cc3)c(C)nn2-c2ccccc2)cc(OC)c1OC,109%
11,Nc1nnc(SCC(=O)C2CC2)s1,80%
12,COc1ccc(NC(=O)c2ccc(-c3nc(CSc4ccccc4)c(C)o3)cc2)cc1OC,84%
13,Cc1ccc(C)c(NC(=O)C(=O)NCC(c2cccnc2)N2CCN(c3ccc(F)cc3)CC2)c1 (stereo unspecified),15% (active)
14,O=C(CN1C(=O)CCn2nc(-c3ccccc3)cc21)NCc1ccc(Cl)cc1,0% (active)
15,CC(=O)c1ccc(NC(=O)c2cn(-c3ccccc3)nc2-c2ccc(Br)cc2)cc1,75%
16,N#C/C(=C/c1ccc(O)cc1)c1nc(-c2ccc(-c3ccccc3)cc2)cs1,9% (active)
17,COc1ccc(OC)c(NC(=O)c2cc3c(=O)n4cccc(C)c4nc3n2C)c1,65%
18,CCOc1ccc(-c2nnc(SCC(=O)NC3CCCCC3)nc2-c2ccc(OCC)c(OC)c2)cc1OC,78%
19,CCOc1ccc(C(=O)NCCc2sc(-c3ccc(OC)c(OC)c3)nc2C)cc1,109%
20,COc1ccccc1Cn1cc(C(=O)c2ccc(Cl)cc2)c(=O)c2cc3c(cc21)OCCO3,83%
21,CCOC(=O)N1CCc2c(sc3c2c(=O)n(-c2ccc(Cl)cc2)c(=O)n3CC(C)C)C1,94%
22,Cc1ccc(-n2c(=O)c3c(C)c(C)sc3n(Cc3ccc(F)cc3Cl)c2=O)cc1C,38% (active)
23,CC(=O)Nc1ccc(NC(=O)CSc2nc3ccccc3nc2N2CCC(C)CC2)cc1,75%
24,COc1ccccc1NC(=O)Cn1c(=O)n(Cc2ccc3c(c2)OCO3)c(=O)c2oc3ccccc3c21,77%
25,COc1ccc(CCNC(=O)Cn2c(=O)c3sccc3n(CC(=O)Nc3cccc(C(F)(F)F)c3)c2=O)cc1OC,82%
26,COc1ccc(Cn2c(C(=O)O)c(CNCc3cccc(OC)c3)c3ccc(C)cc32)cc1,74%
